Results: PMC11006913
Residue numbers refer to the chain shown, from its start.

Tests used:
Experiment in all cases: PBM; 200 nM protein, PBS
Settings in all cases: dsDNA, one strand shown
SIX6 [1] = target: T1, SIX6 (Homo sapiens, UniProt O95475 114-200, L167I)
T1 sequence: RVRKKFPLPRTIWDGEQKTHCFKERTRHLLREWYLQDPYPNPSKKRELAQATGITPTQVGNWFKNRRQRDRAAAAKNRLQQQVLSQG

SIX6 [2] = target: T2, SIX6 (Homo sapiens, UniProt O95475 114-200, L143V)
T2 sequence: T1 sequence with L30V, I54L

SIX6 [3] = target: T3, SIX6 (Homo sapiens, UniProt O95475 114-200, H141N)
T3 sequence: T1 sequence with H28N, I54L

SIX6 [4] = target: T4, SIX6 (Homo sapiens, UniProt O95475 114-200, T165P)
T4 sequence: T1 sequence with T52P, I54L

SIX6 [5] = target: T5, SIX6 (Homo sapiens, UniProt O95475 114-200, L167M)
T5 sequence: T1 sequence with I54M

SIX6 [6] = target: T6, SIX6 (Homo sapiens, UniProt O95475 114-200, L143M)
T6 sequence: T1 sequence with L30M, I54L

SIX6 [7] = target: T7, SIX6 (Homo sapiens, UniProt O95475 114-200, L143I)
T7 sequence: T1 sequence with L30I, I54L

SIX6 [8] = target: T8, SIX6 (Homo sapiens, UniProt O95475 114-200, T165G)
T8 sequence: T1 sequence with T52G, I54L

SIX6 [9] = target: T9, SIX6 (Homo sapiens, UniProt O95475 114-200, T139Q)
T9 sequence: T1 sequence with T26Q, I54L

SIX6 [10] = target: T10, SIX6 (Homo sapiens, UniProt O95475 114-200, T165A)
T10 sequence: T1 sequence with T52A, I54L

SIX6 [11] = target: T11, SIX6 (Homo sapiens, UniProt O95475 114-200, L167V)
T11 sequence: T1 sequence with I54V

SIX6 [12] = target: T12, SIX6 (Homo sapiens, UniProt O95475 114-200)
T12 sequence: T1 sequence with I54L

SIX6 [13] = target: T13, SIX6 (Homo sapiens, UniProt O95475 114-200, T165I)
T13 sequence: T1 sequence with T52I, I54L

Sequence	binding signal (SIX6 [1])	binding signal (SIX6 [2])	binding signal (SIX6 [3])	binding signal (SIX6 [4])	binding signal (SIX6 [5])	binding signal (SIX6 [6])	binding signal (SIX6 [7])	binding signal (SIX6 [8])	binding signal (SIX6 [9])	binding signal (SIX6 [10])	binding signal (SIX6 [11])	binding signal (SIX6 [12])	binding signal (SIX6 [13])
TGATACCA	11.3 upbm affinity estimate (log intensity, higher = more binding, comparable within an allelic series)	10.5 upbm affinity estimate (log intensity, higher = more binding, comparable within an allelic series)	11.3 upbm affinity estimate (log intensity, higher = more binding, comparable within an allelic series)	9.8 upbm affinity estimate (log intensity, higher = more binding, comparable within an allelic series)	10.7 upbm affinity estimate (log intensity, higher = more binding, comparable within an allelic series)	11 upbm affinity estimate (log intensity, higher = more binding, comparable within an allelic series)	10.6 upbm affinity estimate (log intensity, higher = more binding, comparable within an allelic series)	11.5 upbm affinity estimate (log intensity, higher = more binding, comparable within an allelic series)	11.3 upbm affinity estimate (log intensity, higher = more binding, comparable within an allelic series)	11.4 upbm affinity estimate (log intensity, higher = more binding, comparable within an allelic series)	11.1 upbm affinity estimate (log intensity, higher = more binding, comparable within an allelic series)	11.2 upbm affinity estimate (log intensity, higher = more binding, comparable within an allelic series)	11.1 upbm affinity estimate (log intensity, higher = more binding, comparable within an allelic series)
CTGATACC	11.3 upbm affinity estimate (log intensity, higher = more binding, comparable within an allelic series)	10.4 upbm affinity estimate (log intensity, higher = more binding, comparable within an allelic series)	11.3 upbm affinity estimate (log intensity, higher = more binding, comparable within an allelic series)	9.63 upbm affinity estimate (log intensity, higher = more binding, comparable within an allelic series)	10.6 upbm affinity estimate (log intensity, higher = more binding, comparable within an allelic series)	11 upbm affinity estimate (log intensity, higher = more binding, comparable within an allelic series)	10.4 upbm affinity estimate (log intensity, higher = more binding, comparable within an allelic series)	11.4 upbm affinity estimate (log intensity, higher = more binding, comparable within an allelic series)	11.4 upbm affinity estimate (log intensity, higher = more binding, comparable within an allelic series)	11.4 upbm affinity estimate (log intensity, higher = more binding, comparable within an allelic series)	11 upbm affinity estimate (log intensity, higher = more binding, comparable within an allelic series)	11.1 upbm affinity estimate (log intensity, higher = more binding, comparable within an allelic series)	11.1 upbm affinity estimate (log intensity, higher = more binding, comparable within an allelic series)
GCCCGGAA	9.01 upbm affinity estimate (log intensity, higher = more binding, comparable within an allelic series)	8.91 upbm affinity estimate (log intensity, higher = more binding, comparable within an allelic series)	8.98 upbm affinity estimate (log intensity, higher = more binding, comparable within an allelic series)	8.9 upbm affinity estimate (log intensity, higher = more binding, comparable within an allelic series)	8.95 upbm affinity estimate (log intensity, higher = more binding, comparable within an allelic series)	9.01 upbm affinity estimate (log intensity, higher = more binding, comparable within an allelic series)	9 upbm affinity estimate (log intensity, higher = more binding, comparable within an allelic series)	9.03 upbm affinity estimate (log intensity, higher = more binding, comparable within an allelic series)	9.07 upbm affinity estimate (log intensity, higher = more binding, comparable within an allelic series)	8.96 upbm affinity estimate (log intensity, higher = more binding, comparable within an allelic series)	8.95 upbm affinity estimate (log intensity, higher = more binding, comparable within an allelic series)	8.97 upbm affinity estimate (log intensity, higher = more binding, comparable within an allelic series)	8.98 upbm affinity estimate (log intensity, higher = more binding, comparable within an allelic series)
GATACACC	11.1 upbm affinity estimate (log intensity, higher = more binding, comparable within an allelic series)	10.4 upbm affinity estimate (log intensity, higher = more binding, comparable within an allelic series)	11.1 upbm affinity estimate (log intensity, higher = more binding, comparable within an allelic series)	9.65 upbm affinity estimate (log intensity, higher = more binding, comparable within an allelic series)	10.7 upbm affinity estimate (log intensity, higher = more binding, comparable within an allelic series)	10.9 upbm affinity estimate (log intensity, higher = more binding, comparable within an allelic series)	10.4 upbm affinity estimate (log intensity, higher = more binding, comparable within an allelic series)	11.2 upbm affinity estimate (log intensity, higher = more binding, comparable within an allelic series)	11.2 upbm affinity estimate (log intensity, higher = more binding, comparable within an allelic series)	11.1 upbm affinity estimate (log intensity, higher = more binding, comparable within an allelic series)	10.9 upbm affinity estimate (log intensity, higher = more binding, comparable within an allelic series)	11.1 upbm affinity estimate (log intensity, higher = more binding, comparable within an allelic series)	10.9 upbm affinity estimate (log intensity, higher = more binding, comparable within an allelic series)
GGCCGCCA	8.71 upbm affinity estimate (log intensity, higher = more binding, comparable within an allelic series)	8.68 upbm affinity estimate (log intensity, higher = more binding, comparable within an allelic series)	8.73 upbm affinity estimate (log intensity, higher = more binding, comparable within an allelic series)	8.9 upbm affinity estimate (log intensity, higher = more binding, comparable within an allelic series)	8.74 upbm affinity estimate (log intensity, higher = more binding, comparable within an allelic series)	8.71 upbm affinity estimate (log intensity, higher = more binding, comparable within an allelic series)	8.7 upbm affinity estimate (log intensity, higher = more binding, comparable within an allelic series)	8.66 upbm affinity estimate (log intensity, higher = more binding, comparable within an allelic series)	8.63 upbm affinity estimate (log intensity, higher = more binding, comparable within an allelic series)	8.66 upbm affinity estimate (log intensity, higher = more binding, comparable within an allelic series)	8.8 upbm affinity estimate (log intensity, higher = more binding, comparable within an allelic series)	8.68 upbm affinity estimate (log intensity, higher = more binding, comparable within an allelic series)	8.7 upbm affinity estimate (log intensity, higher = more binding, comparable within an allelic series)
CGATATCC	11.1 upbm affinity estimate (log intensity, higher = more binding, comparable within an allelic series)	10.2 upbm affinity estimate (log intensity, higher = more binding, comparable within an allelic series)	11.1 upbm affinity estimate (log intensity, higher = more binding, comparable within an allelic series)	9.62 upbm affinity estimate (log intensity, higher = more binding, comparable within an allelic series)	10.6 upbm affinity estimate (log intensity, higher = more binding, comparable within an allelic series)	10.9 upbm affinity estimate (log intensity, higher = more binding, comparable within an allelic series)	10.3 upbm affinity estimate (log intensity, higher = more binding, comparable within an allelic series)	11.1 upbm affinity estimate (log intensity, higher = more binding, comparable within an allelic series)	11.2 upbm affinity estimate (log intensity, higher = more binding, comparable within an allelic series)	11 upbm affinity estimate (log intensity, higher = more binding, comparable within an allelic series)	10.9 upbm affinity estimate (log intensity, higher = more binding, comparable within an allelic series)	11 upbm affinity estimate (log intensity, higher = more binding, comparable within an allelic series)	10.9 upbm affinity estimate (log intensity, higher = more binding, comparable within an allelic series)
